From PubChem BioAssay (NCI)
About 83,000 compounds went through this panel and 20% of them were active in at least one assay; those are over-represented in the sample as a whole.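 48-hour exposure, single concentration, 96-well plates; percent growth endpoint where 0 means no net growth. Active: below 10.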 A number with no mark means an inactive call. Activity calls are given as the source filed them.

What was measured:
Test in all cases: NCI-60 one-dose screen, 48 h (100 = growth as untreated, 0 = no growth, -100 = all killed)
Conditions in all cases: 10 µM unless noted
[1] = test system: DU-145 prostate
[2] = test system: K-562 leukemia
[3] = test system: MALME-3M melanoma
[4] = test system: MDA-MB-231 breast
[5] = test system: RXF 393 renal
[6] = test system: SF-268 CNS
[7] = test system: SF-295 CNS
[8] = test system: SF-539 CNS
[9] = test system: UACC-257 melanoma
[10] = test system: M14 melanoma

COC(=O)[C@H](Cc1c[nH]c2ccccc12)NC(=O)[C@@H](OC)[C@@H]1Cc2cc3cc(OC4CC(OC5CC(O)C(O)C(C)O5)C(O)C(C)O4)c(C)c(O)c3c(O)c2C(=O)[C@H]1OC1CC(OC2CC(OC3CC(C)(O)C(O)C(C)O3)C(O)C(C)O2)C(O)C(C)O1 (stereo not given in full)
growth [1]: 12.5% | growth [2]: 4.37% (active) | growth [3]: -47% (active) | growth [4]: -14% (active) | growth [5]: -85.9% (active) | growth [6]: -10.1% (active) | growth [7]: -6.35% (active) | growth [8]: -35.3% (active) | growth [9]: -5% (active) | growth [10]: -60.2% (active)

COc1ccc(/C(C)=C(\c2ccc(OCCN3CCOCC3)cc2)c2ccc(OC(=O)Cc3ccccc3)cc2)cc1
growth [1]: 102% | growth [2]: 91% | growth [3]: 104% | growth [4]: 109% | growth [5]: 111% | growth [6]: 100% | growth [7]: 108% | growth [8]: 112% | growth [9]: 109% | growth [10]: 104%

CCCCCCCCCCCCCC[P+](CCCCCC)(CCCCCC)CCCCCC
growth [1]: -100% (active) | growth [2]: 39% | growth [3]: -83.9% (active) | growth [4]: -38.3% (active) | growth [5]: -97.7% (active) | growth [6]: -4.6% (active) | growth [7]: -68.4% (active) | growth [8]: 5.67% (active) | growth [9]: -34.6% (active) | growth [10]: -36.5% (active)

Cc1c(NS(=O)(=O)c2ccccc2)ccc([N+](=O)[O-])c1Cl
growth [1]: 94% | growth [2]: 74.4% | growth [3]: 35.3% | growth [4]: 84.8% | growth [5]: 77% | growth [6]: 75.9% | growth [7]: 31% | growth [8]: 67.4% | growth [9]: 59.5% | growth [10]: 70.4%

C[C@@H]1O[C@@H](O[C@H]2C[C@@H](O)[C@]3(CO)C4C(CC[C@]3(O)C2)[C@@]2(O)CC[C@H](C3=CC(=O)OC3)[C@@]2(C)C[C@H]4O)[C@H](O)[C@H](O)[C@H]1O (stereo not given in full)
growth [1]: -94.4% (active) | growth [2]: -22.4% (active) | growth [3]: -31% (active) | growth [4]: -22.5% (active) | growth [5]: -26.6% (active) | growth [6]: -91.7% (active) | growth [7]: -51.5% (active) | growth [8]: -80.1% (active) | growth [9]: -91.7% (active) | growth [10]: -86.2% (active)

O=C1C(Cl)=C(N2CCOCC2)C(=O)c2ccccc21
growth [1]: 114% | growth [2]: -36.7% (active) | growth [3]: 48.2% | growth [4]: 84.2% | growth [5]: 129% | growth [6]: 87.6% | growth [7]: 92.9% | growth [8]: 117% | growth [9]: 54.4% | growth [10]: 105%

CCCCN1CCCC[C@@H]1C(=O)N[C@H](C(=O)N(C)[C@H](C[C@@H](OC(C)=O)c1nc(C(=O)NC2CCC(C(=O)OC)CC2)cs1)C(C)C)C(C)C (stereo not given in full)
growth [1]: 9.02% (active) | growth [2]: 9.52% (active) | growth [3]: 43.8% | growth [4]: 45.7% | growth [5]: 18.3% | growth [6]: 48.8% | growth [7]: 18.6% | growth [8]: -5.06% (active) | growth [9]: 59.4% | growth [10]: -2.18% (active)

COc1ccc2c(c1)c(C1(O)CC(CSC#N)OC1=O)cn2C(=O)c1ccc(Cl)cc1 (stereo not given)
growth [1]: 114% | growth [2]: 98.5% | growth [3]: 81.9% | growth [4]: 92.9% | growth [5]: 114% | growth [6]: 106% | growth [7]: 90.2% | growth [8]: 96.3% | growth [9]: 95.5% | growth [10]: 96.4%

CC1=C(O)[C@@](C)(CCCCC[C@H](C)CCCCc2ccc(O)cc2)OOC1=O
growth [1]: 113% | growth [2]: 94.4% | growth [3]: 87.3% | growth [4]: 85.2% | growth [5]: 111% | growth [6]: 110% | growth [7]: 90.4% | growth [8]: 101% | growth [9]: 89.8% | growth [10]: 96.6%

CCOC(=O)[C@@H](C)C[C@H](Cc1ccccc1)NC(=O)c1csc([C@@H](C[C@H](C(C)C)N(C)C(=O)[C@@H](NC(=O)[C@H]2CCCCN2C)C(C)(C)CC)OC(C)=O)n1
growth [1]: 0.285% (active) | growth [2]: 5.03% (active) | growth [3]: 11.9% | growth [4]: -1.28% (active) | growth [5]: 23.5% | growth [6]: 12.3% | growth [7]: -4.66% (active) | growth [8]: -28.4% (active) | growth [9]: 48.1% | growth [10]: -26.8% (active)

COc1ccc2c(c1)c(-c1nc(-c3c[nH]c4ncccc34)cs1)cn2CCN1CCOCC1
growth [1]: 45.3% | growth [2]: 38.3% | growth [3]: 71% | growth [4]: 51% | growth [5]: 53.7% | growth [6]: 60.9% | growth [7]: 62% | growth [8]: 48.2% | growth [9]: 92.1% | growth [10]: 49.4%

O=[N+]([O-])c1c(Br)sc(Br)c1[N+](=O)[O-]
growth [1]: 46.9% | growth [2]: 3.25% (active) | growth [3]: -41.5% (active) | growth [4]: 14.2% | growth [5]: -75.5% (active) | growth [6]: 85.7% | growth [7]: 99% | growth [8]: -12.3% (active) | growth [9]: -0.992% (active) | growth [10]: -18.9% (active)

COC(=O)[C@@H](C)C[C@H](Cc1ccccc1)NC(=O)c1nc([C@@H](C[C@H](C(C)C)N(C)C(=O)[C@@H](NC(=O)[C@H]2CCCCN2C)C(C)C)OC(C)=O)sc1C(C)C
growth [1]: -0.426% (active) | growth [2]: 7.38% (active) | growth [3]: 57.5% | growth [4]: 2.67% (active) | growth [5]: 23.7% | growth [6]: 22.1% | growth [7]: -1.35% (active) | growth [8]: -22.2% (active) | growth [9]: 50.7% | growth [10]: -26.6% (active)

COC(=O)[C@@H](C)C[C@H](Cc1ccccc1)NC(=O)c1csc([C@@H](C[C@H](C(C)C)N(C)C(=O)[C@@H](NC(=O)[C@H]2CCCCN2C)C(C(F)(F)F)C(F)(F)F)OC(C)=O)n1
growth [1]: 11.4% | growth [2]: 8.83% (active) | growth [3]: 65.8% | growth [4]: 6.65% (active) | growth [5]: 46% | growth [6]: 18.3% | growth [7]: 9.85% (active) | growth [8]: -11.1% (active) | growth [9]: 52.4% | growth [10]: -20.3% (active)

CC(=O)OCc1cc[c]([Hg][Cl])o1
growth [1]: 84.2% | growth [2]: 7.96% (active) | growth [3]: -39.7% (active) | growth [4]: 26% | growth [5]: -38.7% (active) | growth [6]: 22.5% | growth [7]: 78.1% | growth [8]: 44.2% | growth [9]: 53.5% | growth [10]: 13%

COc1cc2c(c(OC)c1OC)-c1ccc([O-])c(=O)cc1[C@@H](NC(C)=O)CC2.COc1cc2c(c(OC)c1OC)-c1ccc([O-])c(=O)cc1[C@@H](NC(C)=O)CC2.[Cu+2]
growth [1]: 4.95% (active) | growth [2]: 2.76% (active) | growth [3]: 52.5% | growth [4]: 35.5% | growth [5]: 13.4% | growth [6]: 27.1% | growth [7]: 18.7% | growth [8]: -17.2% (active) | growth [9]: 45.1% | growth [10]: 7.83% (active)

COC(=O)[C@@H](C)C[C@H](Cc1ccccc1)NC(=O)c1csc([C@@H](C[C@H](C(C)C)N(C)C(=O)[C@@H](NC(=O)C23CC(NC(C)=O)(C2)C3)C2CC2)OC(C)=O)n1
growth [1]: 61.6% | growth [2]: 14.2% | growth [3]: 56.4% | growth [4]: 57.9% | growth [5]: 36.9% | growth [6]: 55.6% | growth [7]: 82% | growth [8]: 42.4% | growth [9]: 46.2% | growth [10]: 41%

CC[C@]12C=CCN3CC[C@@]4(c5ccc(OC)cc5N(C)[C@H]4[C@@](O)(C(=O)OC)[C@@H]1OC(=O)CCCC[P+](c1ccccc1)(c1ccccc1)c1ccccc1)[C@@H]32
growth [1]: 14.7% | growth [2]: 21.7% | growth [3]: -35.8% (active) | growth [4]: -2.41% (active) | growth [5]: -13.3% (active) | growth [6]: 16.2% | growth [7]: 58.1% | growth [8]: 19% | growth [9]: 2.15% (active) | growth [10]: 29.4%

COc1ccc(/C=C\c2cc(OC)c(OC)c(OC)c2)c(NS(=O)(=O)c2ccc(C)cc2)c1O
growth [1]: -14.4% (active) | growth [2]: 17.6% | growth [3]: 92.2% | growth [4]: 14.8% | growth [5]: 32.5% | growth [6]: 19.4% | growth [7]: 16.9% | growth [8]: 1.5% (active) | growth [9]: 66.7% | growth [10]: 9.2% (active)

COC(=O)[C@@H](C)C[C@H](Cc1ccccc1)NC(=O)c1nc([C@@H](C[C@H](C(C)C)N(C)C(=O)[C@@H](NC(=O)[C@H]2C[C@H](O)CCN2C)C(C)C)OC(C)=O)sc1C(C)C
growth [1]: -4.78% (active) | growth [2]: 5.9% (active) | growth [3]: 28.4% | growth [4]: 3.71% (active) | growth [5]: 18.9% | growth [6]: 13.8% | growth [7]: -16.8% (active) | growth [8]: -36.9% (active) | growth [9]: 66.1% | growth [10]: -22.4% (active)

CC[C@H](C)[C@H](NC(=O)c1ccccn1)C(=O)N(C)[C@H](C[C@@H](OC(C)=O)c1nc(C(=O)N[C@@H](Cc2ccccc2)C[C@H](C)C(=O)OC)cs1)C(C)C
growth [1]: 6.32% (active) | growth [2]: 10.8% | growth [3]: 53.8% | growth [4]: 15.8% | growth [5]: -11.2% (active) | growth [6]: 32.3% | growth [7]: 7.86% (active) | growth [8]: -24% (active) | growth [9]: 69.8% | growth [10]: 4.96% (active)

ClC1=C(Cl)C(Cl)(C2(Cl)C(Cl)=C(Cl)C(Cl)=C2Cl)C(Cl)=C1Cl
growth [1]: -43.1% (active) | growth [2]: -24.6% (active) | growth [3]: -67.5% (active) | growth [4]: -29.3% (active) | growth [5]: -83.2% (active) | growth [6]: -46.4% (active) | growth [7]: 89.6% | growth [8]: -59% (active) | growth [9]: -60.4% (active) | growth [10]: -57.6% (active)

Fc1ccc2c(c1)c(-c1nc(-c3c[nH]c4ncccc34)cs1)cn2CCN1CCOCC1
growth [1]: 77% | growth [2]: 18.6% | growth [3]: 74.2% | growth [4]: 42.6% | growth [5]: 61.6% | growth [6]: 56.6% | growth [7]: 62% | growth [8]: 55.1% | growth [9]: 97.2% | growth [10]: 41.6%

O=[N+]([O-])/C=C\c1ccc(Cl)c(Cl)c1
growth [1]: 70% | growth [2]: 11.8% | growth [3]: -0.637% (active) | growth [4]: 74.8% | growth [5]: -79.8% (active) | growth [6]: 69.2% | growth [7]: 98.8% | growth [8]: 65.2% | growth [9]: 69.6% | growth [10]: -9.23% (active)

CC(=O)Oc1ccccc1C(=O)NCCC[Se]C#N
growth [1]: -32.9% (active) | growth [2]: 30.2% | growth [3]: -24.5% (active) | growth [4]: -38.5% (active) | growth [5]: -7.78% (active) | growth [6]: -22.3% (active) | growth [7]: -15.7% (active) | growth [8]: -72.1% (active) | growth [9]: 42.1% | growth [10]: -13.1% (active)
